According to PubChem BioAssay (NCI):
About 79,000 compounds went through this panel and 15% of them were active in at least one assay; those are over-represented in the sample as a whole. Calls of active or inactive are those of the source. Cut-off read from the data, not from the text of the source: active = growth inhibition above about 70%; inactive = the rest.

Legend:
[1] = NCI Yeast Anticancer Drug Screen. Data for the rad52 strain (AID 147);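 note: 0% = growth of vehicle-treated control cultures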; details: S. cerevisiae rad52 mutant growth inhibition, hits give high values
In short: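 Genetically altered yeast (DNA damage repair defect) treated with compound; inhibition calculated relative to vehicle.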

[2] = NCI Yeast Anticancer Drug Screen. Data for the rad50EPP+ strain (AID 151);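 note: 0% = growth of vehicle-treated control cultures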; details: S. cerevisiae rad50 mutant strain, hits give high values
In short: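 Strain rad50EPP+; compound exposure; % growth inhibition vs vehicle.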

[3] = NCI Yeast Anticancer Drug Screen. Data for the mgt1 strain (AID 153); details: S. cerevisiae mgt1 mutant growth inhibition, hits give high values
In short: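 Read-out: yeast growth inhibition vs vehicle control. Strain mgt1, drawn from a panel altered in DNA damage repair or cell cycle control.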

[4] = NCI Yeast Anticancer Drug Screen. Data for the rad50 strain (AID 155);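 note: 0% = growth of vehicle-only cultures of the same strain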; details: S. cerevisiae rad50 strain growth inhibition, hits give high values
In short: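 Inhibition values express reduced yeast growth in compound-treated cultures relative to vehicle-treated controls.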

[5] = NCI Yeast Anticancer Drug Screen. Data for the mec2-1 strain (AID 157); details: S. cerevisiae mec2-1 strain, hits give high values
In short: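 Cells of the genetically defined mec2-1 yeast strain are incubated with test compound. Inhibition of growth is calculated against vehicle-treated controls.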

[6] = NCI Yeast Anticancer Drug Screen. Data for the rad14 strain (AID 159);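 note: 0% = growth of vehicle-treated control cultures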; details: S. cerevisiae rad14 strain growth inhibition, hits give high values
In short: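 A mutant yeast strain defective in DNA damage repair is treated with compound; inhibition of its growth is scored against untreated, vehicle-exposed cultures.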

[7] = NCI Yeast Anticancer Drug Screen. Data for the CLN2oe strain (AID 163);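 note: 0% = growth of vehicle-only control cultures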; details: S. cerevisiae CLN2oe strain, hits give high values
In short: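 Strain altered in cell-cycle control, incubated with compound; growth compared to solvent-treated controls.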

[8] = NCI Yeast Anticancer Drug Screen. Data for the cln2 rad14 strain (AID 165);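 note: 0% = growth equal to vehicle treated cultures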; details: S. cerevisiae cln2 rad14 strain, hits give high values
In short: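 The screen exposed genetically defined yeast (cln2 rad14) to test compounds and scored growth inhibition relative to vehicle-treated controls.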

[9] = NCI Yeast Anticancer Drug Screen. Data for the bub3 strain (AID 167); details: S. cerevisiae bub3 mutant strain, hits give high values
In short: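 Steps: expose the mutant yeast strain to compound; grow alongside vehicle-treated cultures; measure growth; express inhibition against the vehicle cultures.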

[10] = NCI Yeast Anticancer Drug Screen. Data for the wt2 strain (AID 169);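 note: 0% = growth of vehicle-treated yeast cultures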; details: S. cerevisiae wt2 strain growth inhibition, hits give high values
In short: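 Steps: yeast strain treated with compound; growth recorded; inhibition calculated relative to cultures given vehicle alone.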

[11] = NCI Yeast Anticancer Drug Screen. Data for the mlh1 strain (AID 171);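 note: 0% = growth of vehicle-treated control cultures of the same strain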; details: S. cerevisiae mlh1 strain growth inhibition, hits give high values
In short: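 Yeast screen: mutant strain plus compound, growth scored against vehicle control wells.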

[12] = NCI Yeast Anticancer Drug Screen. Data for the mlh1 rad18 strain (AID 175); details: S. cerevisiae mlh1 rad18 strain growth inhibition, hits give high values
In short: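 Compound-treated yeast growth, normalised to vehicle controls. Strain bears defined DNA repair mutations.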

[13] = NCI Yeast Anticancer Drug Screen. Data for the rad18 strain (AID 177); details: S. cerevisiae rad18 mutant growth inhibition, hits give high values
In short: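 Inhibition values reflect reduced yeast growth compared with vehicle-treated controls, using a strain engineered with a DNA damage repair defect.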

[14] = NCI Yeast Anticancer Drug Screen. Data for the wt1 strain (AID 149);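 note: 0% = growth of vehicle-treated wt1 cultures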; details: S. cerevisiae wt1 strain (SPY 50644) growth inhibition, hits give high values
In short: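 Compounds are added to wt1 yeast cultures. Growth is then measured. Inhibition is expressed relative to vehicle-treated controls.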

[15] = NCI Yeast Anticancer Drug Screen. Data for the sgs1 mgt1 strain (AID 161);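 note: 0% = growth of cultures given vehicle only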; details: S. cerevisiae sgs1 mgt1 strain, hits give high values
In short: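 Genetically altered yeast, compound exposure, growth inhibition relative to vehicle.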

[16] = NCI Yeast Anticancer Drug Screen. Data for the sgs1 strain (AID 173);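 note: 0% = growth of vehicle-only control cultures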; details: S. cerevisiae sgs1 mutant, hits give high values
In short: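 Inhibition of yeast growth served as the measure. The mutant strain was treated with each compound, and growth was normalised to cultures receiving vehicle alone.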

[17] = at 5.0 µM (retest, dose inferred, filed as 0.5)
[18] = at 50.0 µM (retest, dose inferred, filed as 5.0)

Measured: growth inhibition

Oc1c(Br)cc(Br)cc1C1CCCCC1
inactive: [1]; at 1.2 µM -13% | [1]; at 3.7 µM -10% | [1]; at 11.0 µM -2% | [2]; at 1.2 µM 9% | [2]; at 3.7 µM 9% | [2]; at 11.0 µM 23% | [2]; at 33.0 µM 39% | [3]; at 1.2 µM 8% | [3]; at 3.7 µM 13% | [3]; at 11.0 µM 22% | [4]; at 1.2 µM -8% | [4]; at 3.7 µM -9% | [4]; [17] 39% | [4]; at 11.0 µM 5% | [5]; at 1.2 µM -9% | [5]; at 3.7 µM -3% | [5]; at 11.0 µM 5% | [6]; at 1.2 µM -22% | [6]; at 3.7 µM -4% | [6]; at 11.0 µM 3% | [7]; at 1.2 µM 22% | [7]; at 3.7 µM 13% | [7]; at 11.0 µM 27% | [8]; [17] 41% | [9]; at 1.2 µM 7% | [9]; at 3.7 µM 19% | [9]; [17] 4% | [9]; at 11.0 µM 25% | [10]; at 1.2 µM -23% | [10]; at 3.7 µM -22% | [10]; at 11.0 µM -15% | [11]; at 1.2 µM -26% | [11]; at 3.7 µM -12% | [11]; at 11.0 µM -5% | [12]; [17] 44% | [13]; at 1.2 µM -16% | [13]; at 3.7 µM 1% | [13]; at 11.0 µM 15%
active: [1]; at 33.0 µM 97% | [1]; at 100.0 µM 98% | [2]; at 100.0 µM 87% | [3]; at 33.0 µM 97% | [3]; at 100.0 µM 98% | [4]; at 33.0 µM 95% | [4]; [18] 99% | [4]; at 50.0 µM 89.2% | [4]; at 100.0 µM 96% | [5]; [17] 71% | [5]; at 33.0 µM 96% | [5]; [18] 99% | [5]; at 50.0 µM 90.8% | [5]; at 100.0 µM 98% | [6]; at 33.0 µM 97% | [6]; at 100.0 µM 98% | [7]; at 33.0 µM 98% | [7]; at 100.0 µM 99% | [8]; [18] 99% | [8]; at 50.0 µM 89.6% | [9]; at 33.0 µM 96% | [9]; [18] 98% | [9]; at 50.0 µM 89.8% | [9]; at 100.0 µM 97% | [10]; at 33.0 µM 91% | [10]; at 100.0 µM 96% | [11]; at 33.0 µM 91% | [11]; at 100.0 µM 96% | [12]; [18] 100% | [12]; at 50.0 µM 87.1% | [13]; at 33.0 µM 93% | [13]; at 100.0 µM 97%

CC(C)OC(=O)Oc1ccccc1OC(=O)OC(C)C
inactive: [14]; at 1.2 µM -2% | [14]; at 3.7 µM -3% | [14]; at 11.0 µM -1% | [14]; at 33.0 µM -3% | [14]; at 100.0 µM -2% | [3]; at 1.2 µM 2% | [3]; at 3.7 µM 3% | [3]; at 11.0 µM 3% | [3]; at 33.0 µM 2% | [3]; at 100.0 µM 4% | [4]; at 1.2 µM -5% | [4]; at 3.7 µM -3% | [4]; [17] 1% | [4]; at 11.0 µM -2% | [4]; at 33.0 µM -1% | [4]; [18] 3% | [4]; at 50.0 µM 39.3% | [4]; at 100.0 µM -1% | [5]; at 1.2 µM 0% | [5]; at 3.7 µM -1% | [5]; [17] -15% | [5]; at 11.0 µM 0% | [5]; at 33.0 µM 0% | [5]; [18] -5% | [5]; at 50.0 µM 20.9% | [5]; at 100.0 µM -1% | [6]; at 1.2 µM -6% | [6]; at 3.7 µM -4% | [6]; at 11.0 µM -3% | [6]; at 33.0 µM 0% | [6]; at 100.0 µM 0% | [15]; [17] -2% | [15]; [18] -6% | [15]; at 50.0 µM 1.8% | [7]; at 1.2 µM 2% | [7]; at 3.7 µM 4% | [7]; at 11.0 µM 3% | [7]; at 33.0 µM 1% | [7]; at 100.0 µM 4% | [8]; [17] 26% | [8]; [18] 55% | [8]; at 50.0 µM 23.2% | [9]; at 1.2 µM 0% | [9]; at 3.7 µM 0% | [9]; [17] 15% | [9]; at 11.0 µM 4% | [9]; at 33.0 µM 7% | [9]; [18] 8% | [9]; at 50.0 µM 15.7% | [9]; at 100.0 µM 9% | [10]; at 1.2 µM -3% | [10]; at 3.7 µM -2% | [10]; at 11.0 µM -2% | [10]; at 33.0 µM -3% | [10]; at 100.0 µM -2% | [11]; at 1.2 µM 0% | [11]; at 3.7 µM 1% | [11]; at 11.0 µM 2% | [11]; at 33.0 µM 3% | [11]; at 100.0 µM 3% | [16]; at 1.2 µM -1% | [16]; at 3.7 µM 0% | [16]; at 11.0 µM 1% | [16]; at 33.0 µM 1% | [16]; at 100.0 µM 2% | [12]; [17] -20% | [12]; [18] -7% | [12]; at 50.0 µM -9.1% | [13]; at 1.2 µM -3% | [13]; at 3.7 µM 1% | [13]; at 11.0 µM 0% | [13]; at 33.0 µM -3% | [13]; at 100.0 µM 0%

O=C(CC(=O)n1nc(-c2ccccc2)c(N=Nc2ccccc2C(=O)O)c1-c1ccccc1)Nc1ccc(Cl)cc1
active: [9]; [18] 71% | [9]; at 50.0 µM 88.7% | [9]; at 100.0 µM 72%
inactive: [1]; at 1.2 µM -2% | [1]; at 3.7 µM -1% | [1]; at 11.0 µM -1% | [1]; at 33.0 µM -2% | [1]; at 100.0 µM 8% | [2]; at 1.2 µM 2% | [2]; at 3.7 µM 6% | [2]; at 11.0 µM 15% | [2]; at 33.0 µM 23% | [2]; at 100.0 µM 37% | [3]; at 1.2 µM -2% | [3]; at 3.7 µM -3% | [3]; at 11.0 µM -5% | [3]; at 33.0 µM -6% | [3]; at 100.0 µM 7% | [4]; at 1.2 µM -2% | [4]; at 3.7 µM 1% | [4]; [17] 7% | [4]; at 11.0 µM 1% | [4]; at 33.0 µM 2% | [4]; [18] 16% | [4]; at 50.0 µM 49% | [4]; at 100.0 µM 14% | [5]; at 1.2 µM -2% | [5]; at 3.7 µM -1% | [5]; [17] 3% | [5]; at 11.0 µM -2% | [5]; at 33.0 µM -3% | [5]; [18] 4% | [5]; at 50.0 µM 36.2% | [5]; at 100.0 µM 2% | [15]; [17] -5% | [15]; [18] 20% | [15]; at 50.0 µM 41.7% | [7]; at 1.2 µM -4% | [7]; at 3.7 µM -3% | [7]; at 11.0 µM -7% | [7]; at 33.0 µM -10% | [7]; at 100.0 µM -15% | [8]; [17] 2% | [8]; [18] 24% | [8]; at 50.0 µM 9.4% | [9]; at 1.2 µM 8% | [9]; at 3.7 µM 15% | [9]; [17] 6% | [9]; at 11.0 µM 28% | [9]; at 33.0 µM 46% | [10]; at 1.2 µM -3% | [10]; at 3.7 µM -3% | [10]; at 11.0 µM -3% | [10]; at 33.0 µM -6% | [10]; at 100.0 µM 4% | [11]; at 1.2 µM -2% | [11]; at 3.7 µM -3% | [11]; at 11.0 µM -3% | [11]; at 33.0 µM -6% | [11]; at 100.0 µM 6% | [16]; at 1.2 µM -2% | [16]; at 3.7 µM -1% | [16]; at 11.0 µM 1% | [16]; at 33.0 µM 0% | [16]; at 100.0 µM 21% | [12]; [17] -11% | [12]; [18] 43% | [12]; at 50.0 µM 36% | [13]; at 1.2 µM -4% | [13]; at 3.7 µM -1% | [13]; at 11.0 µM 3% | [13]; at 33.0 µM 6% | [13]; at 100.0 µM 43%
